A short description of this assay: activators of LNCaP cell differentiation, retest, confirmation, side scatter shift, flow cytometry (AID 1069).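 Further: LNCaP human prostate cancer cells in low-serum medium with charcoal-stripped FBS; percent of cells with raised granularity gated so DMSO controls show 10%.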 The conditions noted are these: 4 d, stronger effect = higher value.

Here are results for 39 compounds from PubChem BioAssay AID1069 (NMMLSC, 2008).

Activity calls are given as the source filed them.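 How the source made its calls: active means high combined rank on largest and smallest cell-count-weighted shift across three tests, rank score above 45, floors 50 and 25 (some results past the limit were not filed as active); inactive means the rest.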

Consider `COc1ccccc1N1CCN(Cc2cc(Br)c(O)c3ncccc23)CC1`, for which the side scatter shift is 35.3% (inactive) (at 100 µM) and 17.4% (side scatter shift, at 10 µM).

Take `COC(=O)c1cc(-c2ccccc2)sc1NC(=O)c1cc(C)on1`: the side scatter shift reads like this: (at 100 µM) 70% (inactive); (side scatter shift, at 10 µM) 13.2%.

Turning to `CCOc1cccc(-c2nnc3n2N=C(c2cc(OC)ccc2OC)CS3)c1`, the side scatter shift (at 100 µM) was 0% (inactive) and the side scatter shift (side scatter shift, at 10 µM) came to 14.1%.

For `C=CCn1c(=N)n(CC(O)COc2ccc(OC)cc2)c2ccccc21` (stereo not drawn), the side scatter shift (at 100 µM) was 18.9% (inactive) and the side scatter shift (side scatter shift, at 10 µM) came to 10.9%.

Regarding `CCn1c(=O)cc(SCC(=O)N2CCN(C3CCCCC3)CC2)c2ccccc21`, the side scatter shift (at 100 µM) was 16.7% (inactive) and the side scatter shift (side scatter shift, at 10 µM) is 6.55%.

`Cc1oc(-c2ccccc2F)nc1CN1CCC(C(=O)NCCC2=CCCCC2)CC1`: the side scatter shift is, setting by setting: (at 100 µM) 29.4% (inactive); (side scatter shift, at 10 µM) 17.8%.

As for `CSc1nc2ccc(Nc3nc(N4CCOCC4)nc(N4CCOCC4)n3)cc2s1`, the side scatter shift is 14.6% (inactive) (at 100 µM) and 5.1% (side scatter shift, at 10 µM).

Consider `Cc1ccc(Oc2ccc(S(=O)(=O)N3CCOCC3)cc2C(N)=O)c(-n2nc3ccccc3n2)c1`, for which the side scatter shift was 20% (inactive) (at 100 µM) and 21.3% (side scatter shift, at 10 µM).

In the case of `O=C1CCCc2c1cc(C(=O)NC1CCSC1=O)c(=O)n2-c1ccccc1` (stereo not drawn), the side scatter shift is, setting by setting: (at 100 µM) 5.9% (inactive); (side scatter shift, at 10 µM) 4.8%.

Consider `CCOc1ccc2ccccc2c1C(=O)N1CCN(c2ccccc2)CC1`, for which the side scatter shift runs as follows: (at 100 µM) 21.1% (inactive); (side scatter shift, at 10 µM) 1.7%.

As to `C=CCn1c(=N)n(CC(O)COc2ccccc2OC)c2ccccc21` (stereo not drawn), the side scatter shift (at 100 µM) was 13.8% (inactive) and the side scatter shift (side scatter shift, at 10 µM) came out at 2.35%.

For `O=C(Cn1cc2c(n1)CCCC2)NCCCN1CCN(c2ccccc2F)CC1`, the side scatter shift is 56.4% (active) (at 100 µM) and 4.95% (side scatter shift, at 10 µM).

On to `CCc1ccc(-c2nc(CN3CCCC(C(=O)O)C3)c(C)o2)cc1` (stereo not drawn), for which the side scatter shift (at 100 µM) was 12.4% (inactive) and the side scatter shift (side scatter shift, at 10 µM) came out at 9%.

Consider `CCOC(=O)c1ccc(NC(=O)Nc2ccc3c4c(cccc24)C(=O)N3CC)cc1`, for which the side scatter shift is 34.3% (inactive) (at 100 µM) and 8.75% (side scatter shift, at 10 µM).

As to `Cn1c(C(=O)NCCN2CCN(c3ccccc3F)CC2)cc2c(=O)n(C)c3ccccc3c21`, the side scatter shift runs as follows: (at 100 µM) 50% (inactive); (side scatter shift, at 10 µM) 7.7%.

As to `Cc1oc(-c2ccc(Cl)cc2)nc1CN1CCCC(C(=O)N2CCN(C(=O)c3ccco3)CC2)C1` (stereo not drawn), the side scatter shift runs as follows: (at 100 µM) 42.1% (inactive); (side scatter shift, at 10 µM) 3.65%.

For the compound `N#CC1=C(N)OC2=C(C(=O)CCC2)C1c1ccc(OC(=O)N2CCOCC2)cc1` (stereo not drawn), the side scatter shift runs as follows: (at 100 µM) 7.8% (inactive); (side scatter shift, at 10 µM) 2.45%.

Consider `Cc1oc(-c2cccc(Cl)c2)nc1CN1CCCC(C(=O)NCc2ccco2)C1` (stereo not drawn), for which the side scatter shift by setting is: (at 100 µM) 50% (inactive); (side scatter shift, at 10 µM) 5.55%.

Turning to `CCC(CC)C(=O)Nc1cccc(C(=O)NCc2ccco2)c1`, the side scatter shift reads like this: (at 100 µM) 14.1% (inactive); (side scatter shift, at 10 µM) 6%.

Consider `CCN(CC)CCCNC(=O)c1cc(-c2cccc(Cl)c2)on1`, for which the side scatter shift is 4.1% (inactive) (at 100 µM) and 4.25% (side scatter shift, at 10 µM).

For the compound `CCc1ccc(-c2nc(CN3CCCC(C(=O)NCCc4ccc(OC)c(OC)c4)C3)c(C)o2)cc1` (stereo not drawn), the side scatter shift runs as follows: (at 100 µM) 25% (inactive); (side scatter shift, at 10 µM) 17.3%.

Regarding `Cc1cc(N2CCN(C)CC2)nc2ccc(NC(=O)c3ccc(Br)o3)cc12`, the side scatter shift by setting is: (at 100 µM) 0% (active); (side scatter shift, at 10 µM) 56.4%.

On to `CCN(CCNC(=O)C1CCN(Cc2nc(-c3cccc(Cl)c3)oc2C)CC1)c1ccccc1`, for which the side scatter shift by setting is: (at 100 µM) 66.7% (inactive); (side scatter shift, at 10 µM) 31.2%.

On to `CCOC(=O)c1c(C)n(C)c2ccc(OCC(O)CNC(CC)CO)cc12` (stereo not drawn), for which the side scatter shift runs as follows: (at 100 µM) 58.6% (active); (side scatter shift, at 10 µM) 3.3%.

With `O=C(CSc1nc2c(c(=O)n1-c1ccc(F)cc1)SCC2)NCC1CCCO1` (stereo not drawn), the side scatter shift runs as follows: (at 100 µM) 19.8% (inactive); (side scatter shift, at 10 µM) 3.9%.

As for `CCCNC(=O)C1CN(S(=O)(=O)c2ccccc2)CCN1S(=O)(=O)c1ccccc1` (stereo not drawn), the side scatter shift reads like this: (at 100 µM) 13.3% (inactive); (side scatter shift, at 10 µM) 8%.

Turning to `O=c1cc(-c2ccccc2)[nH]c2ccccc12`, the side scatter shift reads like this: (at 100 µM) 22.2% (inactive); (side scatter shift, at 10 µM) 9.15%.

Regarding `COc1ccc(CCNC(=O)C2CCCN(Cc3nc(-c4ccccc4C)oc3C)C2)cc1OC` (stereo not drawn), the side scatter shift reads like this: (at 100 µM) 25% (inactive); (side scatter shift, at 10 µM) 5.4%.

Regarding `COc1ccc(-c2nc(CN3CCC(C(=O)N4CCc5ccccc54)CC3)c(C)o2)cc1OC`, the side scatter shift (at 100 µM) was 12.5% (inactive) and the side scatter shift (side scatter shift, at 10 µM) is 2.7%.

Regarding `Cc1ccccc1-c1nc(CN2CCC(C(=O)NCc3ccco3)CC2)c(C)o1`, the side scatter shift runs as follows: (at 100 µM) 41.1% (inactive); (side scatter shift, at 10 µM) 3.2%.

As to `Cc1ccccc1-c1nc(CN2CCC(C(=O)NCCC3=CCCCC3)CC2)c(C)o1`, the side scatter shift (at 100 µM) was 9.1% (inactive) and the side scatter shift (side scatter shift, at 10 µM) turned out to be 24.8%.

With `Cc1cc(NC(=O)c2noc3c2CCc2ccccc2-3)n(-c2ccccc2)n1`, the side scatter shift is 21.9% (inactive) (at 100 µM) and 12.4% (side scatter shift, at 10 µM).

`Cc1ccnc(NC(=O)CCC(=O)N(CC(=O)NC2CCCCC2)c2cccc(C)c2C)c1`: the side scatter shift (at 100 µM) was 11.1% (inactive) and the side scatter shift (side scatter shift, at 10 µM) stood at 6.85%.

As to `Cc1cc(=O)oc(C)c1C(=O)NCCCN1CCN(c2ccc(F)cc2)CC1`, the side scatter shift (at 100 µM) was 8.5% (inactive) and the side scatter shift (side scatter shift, at 10 µM) was found to be 5.05%.

Regarding `Cc1ccccc1Cn1cnc2c(cnn2C(C)(C)C)c1=O`, the side scatter shift is 15.4% (inactive) (at 100 µM) and 5.05% (side scatter shift, at 10 µM).

For `Cc1ccc(C2=Nc3ccccc3NC(C)(c3ccc(C)o3)C2)o1` (stereo not drawn), the side scatter shift is 7.1% (inactive) (at 100 µM) and 10.1% (side scatter shift, at 10 µM).

Turning to `CCCN(CCC)CCNC(=O)C1CCN(Cc2nc(-c3ccc(Cl)cc3)oc2C)CC1`, the side scatter shift by setting is: (at 100 µM) 76.4% (active); (side scatter shift, at 10 µM) 74%.

`CCCOc1ccccc1C1CC(=O)Nc2cc3c(cc21)OCO3` (stereo not drawn): the side scatter shift (at 100 µM) is 16.7% (inactive) and the side scatter shift (side scatter shift, at 10 µM) stood at 22.1%.

Consider `CN(C)c1ccc(CNC2CC(C)(C)NC(C)(C)C2)cc1`, for which the side scatter shift by setting is: (at 100 µM) 49.2% (active); (side scatter shift, at 10 µM) 10.6%.
